Measurements published in PubChem BioAssay AID1159580 (chemical genetic matrix, 2015).
“And” between values parts separate entries of the source, which are not always exact repeats. Identical values can stand only once. Screen size: about 5,500 compounds; about 2,000 (36%) were called active. Another 18% or so got no clear call; they are omitted. Cut-off read from the data, not from the text of the source: active = normalized growth mostly below about 0.91 (no sharp cut-off); inconclusive = no clear call, values can overlap the other calls; inactive = mostly above about 0.92. The list shows a part of the results.

Test: chemical genetic growth profiling, strain panel (AID 1159580);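 note: tested at 20 µM; growth read once vehicle control cultures reached saturation at 30 °C; 1 = growth at the plate median or of vehicle wells; lower values mean less growth of the strain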
Conditions: growth OD

Measured: normalized growth

CCN(CC)CCNC(=O)COc1ccc(OC)cc1
inactive: S. cerevisiae deletion strains, locus YAL013W, strain DEP1, stronger effect = lower value 1 | S. cerevisiae deletion strains, locus YBR021W, strain FUR4, stronger effect = lower value 1.01 | S. cerevisiae deletion strains, locus YBR229C, strain ROT2, stronger effect = lower value 0.995 | S. cerevisiae deletion strains, locus YCL029C, strain bik1, stronger effect = lower value 0.983 | S. cerevisiae deletion strains, locus YDL035C, strain GPR1, stronger effect = lower value 1.02 | S. cerevisiae deletion strains, locus YDL074C, strain BRE1, stronger effect = lower value 0.989 | S. cerevisiae deletion strains, locus YDL101C, strain DUN1, stronger effect = lower value 0.993 | S. cerevisiae deletion strains, locus YDL134C, strain PPH21, stronger effect = lower value 1.01 | S. cerevisiae deletion strains, locus YDL185W, strain tfp1, stronger effect = lower value 0.964 | S. cerevisiae deletion strains, locus YDL192W, strain arf1, stronger effect = lower value 0.995 | S. cerevisiae deletion strains, locus YDR101C, strain arx1, stronger effect = lower value 0.973 | S. cerevisiae deletion strains, locus YDR150W, strain NUM1, stronger effect = lower value 0.993 | S. cerevisiae deletion strains, locus YDR162C, strain NBP2, stronger effect = lower value 1.01 | S. cerevisiae deletion strains, locus YDR318W, strain mcm21, stronger effect = lower value 0.988 | S. cerevisiae deletion strains, locus YDR388W, stronger effect = lower value 0.997 | S. cerevisiae deletion strains, locus YDR502C, strain sam2, stronger effect = lower value 1.01 | S. cerevisiae deletion strains, locus YEL061C, strain CIN8, stronger effect = lower value 1 | S. cerevisiae deletion strains, locus YER110C, stronger effect = lower value 0.989 | S. cerevisiae deletion strains, locus YER155C, strain BEM2, stronger effect = lower value 0.998 | S. cerevisiae deletion strains, locus YER167W, strain BCK2, stronger effect = lower value 1.01 | S. cerevisiae deletion strains, locus YGL078C, strain dbp3, stronger effect = lower value 0.997 | S. cerevisiae deletion strains, locus YGL086W, strain mad1, stronger effect = lower value 1.02 | S. cerevisiae deletion strains, locus YGL248W, strain PDE1, stronger effect = lower value 0.995 | S. cerevisiae deletion strains, locus YGR078C, strain PAC10, stronger effect = lower value 0.992 | S. cerevisiae deletion strains, locus YGR135W, strain pre9, stronger effect = lower value 1.01 | S. cerevisiae deletion strains, locus YGR229C, strain SMI1, stronger effect = lower value 1.01 | S. cerevisiae deletion strains, locus YGR252W, strain gcn5, stronger effect = lower value 1.15 | S. cerevisiae deletion strains, locus YHR030C, strain SLT2, stronger effect = lower value 0.995 and 0.975 | S. cerevisiae deletion strains, locus YHR079C, strain IRE1 (second series), stronger effect = lower value 0.986 | S. cerevisiae deletion strains, locus YHR079C, strain IRE1, stronger effect = lower value 0.965 | S. cerevisiae deletion strains, locus YHR094C, strain hxt1, stronger effect = lower value 0.981 | S. cerevisiae deletion strains, locus YHR129C, strain ARP1, stronger effect = lower value 0.994 | S. cerevisiae deletion strains, locus YHR200W, strain rpn10, stronger effect = lower value 0.989 | S. cerevisiae deletion strains, locus YIL066C, strain RNR3, stronger effect = lower value 0.999 | S. cerevisiae deletion strains, locus YIL073C, strain SPO22, stronger effect = lower value 0.974 | S. cerevisiae deletion strains, locus YIL125W, strain kgd1, stronger effect = lower value 1 | S. cerevisiae deletion strains, locus YIR030C, strain dcg1, stronger effect = lower value 0.999 | S. cerevisiae deletion strains, locus YJL095W, strain BCK1, stronger effect = lower value 0.983 and 0.978 | S. cerevisiae deletion strains, locus YJL134W, strain LCB3, stronger effect = lower value 0.994 | S. cerevisiae deletion strains, locus YJL168C, strain set2, stronger effect = lower value 0.981 | S. cerevisiae deletion strains, locus YJL187C, strain SWE1 (second series), stronger effect = lower value 0.984 | S. cerevisiae deletion strains, locus YJR043C, strain POL32, stronger effect = lower value 0.971 | S. cerevisiae deletion strains, locus YJR066W, strain TOR1, stronger effect = lower value 0.939 | S. cerevisiae deletion strains, locus YJR075W, strain HOC1, stronger effect = lower value 0.983 | S. cerevisiae deletion strains, locus YKL009W, strain mrt4, stronger effect = lower value 1.02 | S. cerevisiae deletion strains, locus YKL068W, stronger effect = lower value 0.983 | S. cerevisiae deletion strains, locus YKL085W, strain MDH1 (second series), stronger effect = lower value 0.981 | S. cerevisiae deletion strains, locus YKL085W, strain MDH1, stronger effect = lower value 0.981 | S. cerevisiae deletion strains, locus YKL190W, strain CNB1, stronger effect = lower value 0.997 | S. cerevisiae deletion strains, locus YKR001C, strain vps1, stronger effect = lower value 1.02 | S. cerevisiae deletion strains, locus YLR039C, strain RIC1, stronger effect = lower value 1.06 | S. cerevisiae deletion strains, locus YLR058C, strain SHM2, stronger effect = lower value 1 | S. cerevisiae deletion strains, locus YLR102C, strain apc9, stronger effect = lower value 0.991 | S. cerevisiae deletion strains, locus YLR113W, strain HOG1, stronger effect = lower value 0.969 | S. cerevisiae deletion strains, locus YLR262C, strain YPT6, stronger effect = lower value 1.05 | S. cerevisiae deletion strains, locus YLR268W, strain sec22, stronger effect = lower value 0.96 | S. cerevisiae deletion strains, locus YLR330W, strain CHS5, stronger effect = lower value 0.989 | S. cerevisiae deletion strains, locus YLR342W, strain FKS1 (second series), stronger effect = lower value 1.06 | S. cerevisiae deletion strains, locus YLR371W, strain rom2, stronger effect = lower value 0.99 | S. cerevisiae deletion strains, locus YLR418C, strain cdc73, stronger effect = lower value 1.01 | S. cerevisiae deletion strains, locus YML016C, strain PPZ1, stronger effect = lower value 1.01 | S. cerevisiae deletion strains, locus YML032C, strain rad52, stronger effect = lower value 0.97 | S. cerevisiae deletion strains, locus YML124C, strain tub3, stronger effect = lower value 0.996 | S. cerevisiae deletion strains, locus YMR078C, strain ctf18, stronger effect = lower value 0.978 | S. cerevisiae deletion strains, locus YMR223W, strain ubp8, stronger effect = lower value 1.04 | S. cerevisiae deletion strains, locus YMR263W, strain SAP30, stronger effect = lower value 0.982 | S. cerevisiae deletion strains, locus YMR307W, strain GAS1, stronger effect = lower value 1.05 | S. cerevisiae deletion strains, locus YNL067W, strain RPL9B, stronger effect = lower value 0.97 | S. cerevisiae deletion strains, locus YNL128W, strain TEP1, stronger effect = lower value 0.994 | S. cerevisiae deletion strains, locus YNL153C, strain GIM3, stronger effect = lower value 0.988 | S. cerevisiae deletion strains, locus YNL183C, strain NPR1, stronger effect = lower value 0.937 | S. cerevisiae deletion strains, locus YNL233W, strain BNI4, stronger effect = lower value 1.01 | S. cerevisiae deletion strains, locus YNL250W, strain rad50, stronger effect = lower value 0.993 | S. cerevisiae deletion strains, locus YNL271C, strain bni1, stronger effect = lower value 0.987 | S. cerevisiae deletion strains, locus YNL298W, strain CLA4, stronger effect = lower value 0.993 | S. cerevisiae deletion strains, locus YNL307C, strain MCK1, stronger effect = lower value 0.999 | S. cerevisiae deletion strains, locus YNL322C, strain KRE1, stronger effect = lower value 0.992 | S. cerevisiae deletion strains, locus YNR052C, strain pop2, stronger effect = lower value 0.984 | S. cerevisiae deletion strains, locus YOL006C, strain TOP1, stronger effect = lower value 1.01 | S. cerevisiae deletion strains, locus YOL012C, strain htz1 0.754 | S. cerevisiae deletion strains, locus YOL147C, strain pex11, stronger effect = lower value 0.997 | S. cerevisiae deletion strains, locus YOR061W, strain CKA2, stronger effect = lower value 1.01 | S. cerevisiae deletion strains, locus YOR069W, strain VPS5, stronger effect = lower value 0.998 | S. cerevisiae deletion strains, locus YOR136W, strain idh2, stronger effect = lower value 1.01 | S. cerevisiae deletion strains, locus YOR144C, strain elg1, stronger effect = lower value 0.998 | S. cerevisiae deletion strains, locus YOR184W, strain ser1, stronger effect = lower value 0.983 | S. cerevisiae deletion strains, locus YOR231W, strain MKK1, stronger effect = lower value 0.964 | S. cerevisiae deletion strains, locus YOR316C, strain cot1, stronger effect = lower value 0.981 | S. cerevisiae deletion strains, locus YPL055C, strain LGE1, stronger effect = lower value 0.949 | S. cerevisiae deletion strains, locus YPL241C, strain CIN2, stronger effect = lower value 1.01 | S. cerevisiae deletion strains, locus YPL256C, strain CLN2, stronger effect = lower value 0.972 | S. cerevisiae deletion strains, locus YPR119W, strain clb2, stronger effect = lower value 0.99 | S. cerevisiae deletion strains, locus YPR141C, strain kar3, stronger effect = lower value 0.992 | S. cerevisiae deletion strains, locus YPR163C, strain tif3, stronger effect = lower value 0.994 | S. cerevisiae deletion strains, locus YPR167C, strain met16, stronger effect = lower value 0.975 | S. cerevisiae deletion strains, strain wtn01, stronger effect = lower value 0.962 | S. cerevisiae strains, strain wild type, stronger effect = lower value 1
